M1 antagonist – blocks the rat M1 muscarinic receptor response to acetylcholine. B-score at 10 µM. hit rate 3.4% among 64,000. CHO-M1 cells, Fluo-4 calcium, ACh EC80 antagonist mode; stronger effect = lower value. AID 628;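 active means calcium fluorescence response, raw or row-and-column corrected B-score, differing from the plate sample mean either way at a set confidence level, mostly lower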
DAT uptake mod – modulates human dopamine transporter uptake under cocaine | LLC-PK1 hDAT cells, [14C]-dopamine uptake with cocaine IC80; actives deviate in either direction | B-score at 10 µM | hit rate 1.3% among 110,000 | AID 449768;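 active means Z score or B-score, a plate-position-corrected score, falls beyond the plate's 99.7% confidence bounds, in either direction; inactive means both scores lie inside the 99.7% bounds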;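 further: scored against the spread of the other compound wells on the same plate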
M1 ag – agonists of M1 muscarinic receptor; CHO-M1 cells, Fluo-4 calcium fluorescence, agonist mode; stronger effect = higher value; B-score at 10 µM; hit rate 3% among 64,000;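 active means fluorescence rise, raw or as B-score row- and column-corrected plate score, outside the 99.7% band of its plate's samples, either direction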
FXIIa inh mix – factor XIIa (human) inhibition, mixture screen; purified FXIIa, fluorogenic substrate, pooled mixtures; inhibition, % at 5 µM; hit rate 0.2% among 62,000;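 further: 0% = enzyme without compound and 100% = no enzyme blank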
FXIa inh mix – blocks human factor XIa in pooled compound mixtures. purified FXIa, fluorogenic substrate. inhibition, % at 5 µM. hit rate 0.19% among 62,000. AID 680;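 further: each value is inhibition by a whole ten-compound pool holding the compound; 0% = enzyme with no mixture and 100% = wells lacking enzyme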
D1 mod – allosteric modulators of human D1 dopamine receptor; hit rate 5.9% among 58,000; P21728; HEK293 D1, CRE-luciferase, dopamine EC30 potentiation; actives deviate in either direction; AID 641; B-score at 10 µM;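 active means luminescence count or its row- and column-corrected plate score outside the 99.7% band of the plate's sample wells, on either side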
Target sequence (P21728 whole entry, looked up): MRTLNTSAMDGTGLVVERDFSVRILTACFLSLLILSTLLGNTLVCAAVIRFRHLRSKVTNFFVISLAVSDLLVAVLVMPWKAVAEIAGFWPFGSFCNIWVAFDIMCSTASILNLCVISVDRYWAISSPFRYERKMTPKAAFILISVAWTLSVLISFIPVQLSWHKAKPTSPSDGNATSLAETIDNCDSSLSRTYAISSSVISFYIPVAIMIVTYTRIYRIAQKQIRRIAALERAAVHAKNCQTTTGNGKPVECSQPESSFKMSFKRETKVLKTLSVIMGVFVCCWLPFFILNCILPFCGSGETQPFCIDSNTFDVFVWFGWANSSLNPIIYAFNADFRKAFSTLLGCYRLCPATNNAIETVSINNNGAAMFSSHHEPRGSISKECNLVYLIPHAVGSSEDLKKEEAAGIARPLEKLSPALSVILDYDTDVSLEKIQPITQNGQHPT
M1 antag confirm – M1 muscarinic receptor (rat) antagonism, confirmed. CHO-M1 cells, Fluo-4 calcium, ACh EC80 antagonism; stronger effect = lower value. hit rate 43% among 1,700. shares compounds with M1 antagonist. calcium response (max-min fluorescence) at 10 µM;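 active means calcium response below the same-plate mean of wells given acetylcholine alone at its 80%-effect dose, minus 3 SD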;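 further: raw fluorescence intensity difference in arbitrary instrument units and not normalized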
mGluR4 antag – acts on human mGluR4 in M1 antagonist selectivity test | hit rate 0.9% among 1,700 | fluorescence response (max-min) at 10 µM | shares compounds with M1 antagonist | CHO-mGluR4 calcium flux, Fluo-4 fluorescence, glutamate EC80; stronger effect = lower value | AID 678;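 active means fluorescence response below the plate's average for near-maximal glutamate wells, less 3 SD of those wells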;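 further: raw unnormalized fluorescence span taken in the window right after glutamate addition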
* = called active by the depositor; . = no result given. A selection: hits, their analogues and other compounds. The true share with any hit is near 7.4%. Unless noted, no stated cut-off is given here; in the data, active means inhibition above about 20% (passing the limit was not always enough); inactive means the rest.

SMILES | M1 antagonist | DAT uptake mod | M1 ag | FXIIa inh mix | FXIa inh mix | D1 mod | M1 antag confirm | mGluR4 antag
CCCNC(=O)NS(=O)(=O)c1cnccc1Sc1ccc(Cl)cc1 | . | -0.089 | . | . | . | . | . | .
CCC(C)NS(=O)(=O)c1cccs1 (configuration not stated) | -3.4* | -1.5 | 0.89 | 2 | 6 | 0.9 | 644 | 261
O=C(CN1CCOCC1)NCc1ccccc1 | 1 | . | 0.38 | 6 | 3 | 0.19 | . | .
CCN1CCN(c2ncc(C(=O)Nc3ccccc3C(=O)OC)c3ccccc23)CC1 | -14* | 1.3 | -1.8 | 5 | 1 | -0.099 | 166* | 203
Cc1ccc2[nH]c(=O)c(-c3nc4cc(C)ccn4c3NCc3ccco3)cc2c1 | -3.3* | -0.26 | 0.097 | -12 | 0 | -2.5 | 412 | 217
CCN1CCN(Cc2cc(=O)oc3cc(C)cc(C)c23)CC1 | -1.2* | 0.29 | -2.1 | 0 | 11 | -1.4 | 461* | 253
Nc1c(S(=O)(=O)c2cccs2)c2nc3ccccc3nc2n1/N=C/c1cccc(O)c1 | -14* | 0.43 | 1 | 9 | 4 | -0.038 | 681 | 194
O=C1CC(N2CCC(c3nc4ccccc4s3)CC2)C(=O)N1Cc1ccccc1 (configuration not stated) | . | 0.047 | . | . | . | . | . | .
CCCn1nc(NC(=O)c2cccs2)c2cc3ccccc3nc21 | . | 0.92 | . | . | . | . | . | .
CCc1ccc(-c2nc(CN3CCC(C(=O)NCCN(CC)c4ccccc4)CC3)c(C)o2)cc1 | 0.46 | -0.22 | 1.1 | 5 | 9 | -1.4 | . | .
Cc1cc(NC(=O)c2ccc3c(c2)C(=O)N(CCC(C)C)C3=O)no1 | -1.4 | -0.57 | -0.79 | 1 | 3 | -0.48 | . | .
CN1CCCN(C(c2ccccc2)c2ccc(Cl)cc2)CC1 (configuration not stated) | -16* | -2.2 | 0.81 | -1 | 5 | -3.3 | 14* | 214
COc1ccc(C(=O)N2CCCCC2)cc1S(=O)(=O)Nc1ccccc1 | -0.0059 | -0.96 | 0.66 | 44 | 7 | . | . | .
Cc1ccc(S(=O)(=O)/N=C(\CN2CCCCC2)N2CCOCC2)cc1 | -2.6* | -0.36 | -0.043 | 8 | 14 | 0.57 | 589 | 236
CCOC(=O)c1cccc(NC(=O)CCc2nc(-c3ccc(C)cc3)no2)c1 | -0.33 | 0.15 | 0.47 | -4 | 7 | -0.085 | . | .
COc1ccc(N2C(=O)CC(n3cnc4ccccc43)C2=O)cc1 (configuration not stated) | . | -0.44 | . | . | . | . | . | .
OC1(c2ccccc2F)CCN(Cc2nnc(-c3ccccc3)o2)CC1 | -0.48 | 1.4 | 2.4 | 0 | 3 | . | . | .
COC(=O)CSc1ncnc2c1sc1nc(-c3ccco3)c3c(c12)CC(C)(C)OC3 | 0.67 | . | -0.29 | . | . | . | . | .
CCCCn1c(C(C)NC(=O)c2cccs2)nc2ccccc21 (configuration not stated) | -2.6* | -0.42 | 0.29 | 3 | 1 | -0.19 | 610 | 161
O=c1c2[nH]c3ccccc3c2ncn1CCN1CCNCC1 | -3.1* | -0.022 | 0.2 | 5 | 2 | 0.2 | 719 | 230
O=C(c1ccccc1)N1CC(COc2ccccc2)OC(c2cccnc2)O1 (configuration not stated) | -4.3* | -0.025 | -1.2 | 1 | 13 | -0.8 | 677 | 246
Cc1cc(-c2ccccc2)c2nncn2n1 | -14* | -0.92 | 0.35 | -1 | -3 | 0.25 | 635 | 206
O=C(CS(=O)(=O)Cc1ccccc1)N1CCc2ccccc2C1 | -0.019 | 0.057 | 0.45 | 12 | -11 | -0.054 | . | .
CN1CCc2c(c3ccccc3n2C)C1 | . | -0.59 | . | . | . | . | . | .
C[C@H](N)c1nnc(SCc2ccc(Cl)cc2Cl)o1 | -0.78 | -0.49 | 0.52 | 3 | 3 | -0.34 | . | .
CC(C)NC(=O)Cn1nnc(-c2cccc(NC(=O)c3ccccc3F)c2)n1 | -17* | -0.21 | 0.58 | 2 | -7 | -0.48 | 634 | 250
CN(C)CCCN1c2ccccc2Sc2ccc(C(F)(F)F)cc21 | -15* | 0.98 | -0.94 | 9 | 7 | -5.3 | 24* | 273

Bioassay records: PubChem, several laboratories
